ClpP mod = qHTS Assay for Activators of ClpP | ATP-dependent Clp protease proteolytic subunit (Bacillus subtilis (strain 168)), P80244 | purified B. subtilis ClpP, FRET peptide cleavage, 20 min | Potency, µM (highest dose often 57.5 µM), without a hit: at the top dose activity change, negative = active | actives 1.9% (n = 340,000); active = well fitted falling curve with a large enough effect; inconclusive = small, poorly fitted or top-dose-only effect; inactive = no such curve, though single readings can be large or run the other way; note: the source files actives as falling curves though it sought activators and does not explain the sign; nearly all actives have a fitted effect of over 65% in size
Target sequence (P80244 whole entry, looked up): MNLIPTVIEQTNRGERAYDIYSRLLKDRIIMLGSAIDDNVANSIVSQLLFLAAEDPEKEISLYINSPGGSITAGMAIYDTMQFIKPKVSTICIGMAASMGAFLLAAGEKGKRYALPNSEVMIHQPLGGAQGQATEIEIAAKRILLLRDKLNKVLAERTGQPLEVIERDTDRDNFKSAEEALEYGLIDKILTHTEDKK
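ClpP 10 microg/mL final, pH 8 Tris/KCl buffer with BSA, glycerol, Tween-20; compound pinned in; FRET-FV substrate; RT 20 min; Ex320/Em430; ΔFRET vs ADEP 5.8 microM, DMSO, no enzyme.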
TDP-43 yeast inh = TDP-43 toxicity inhibition in yeast. Potency, µM (doses to about 46.1 µM), inactives show at the top dose growth rescue (activation), hits mostly activators. actives 1.8% (n = 410,000). TDP-43 expressing yeast growth rescue, BacTiter-Glo, 24 h; note: % of control where 0% means no effect; nearly all actives have a fitted effect of over 50% in size
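Readout is BacTiter-Glo luminescence of cell growth, so inhibitors register as activators. TDP-43-expressing yeast at OD600=0.02 in galactose medium, after raffinose pregrowth to mid-log, were incubated with compound for 24 hr at 30 deg C.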
Mm-Cpn inhibitor = blocks the Methanococcus maripaludis chaperonin Mm-Cpn; Potency, µM (titrated, usually from 76.9 µM), without a hit: at the top dose activity, negative = inhibition, hits mostly inhibitors; AID 504842; purified Mm-Cpn ATPase, ADP Transcreener TR-FRET; actives 0.031% (n = 330,000); note: % is set by controls: 0 for no effect and ±100 for the full control effect; nearly all actives have a fitted effect of over 80% in size
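Eu-cryptate anti-ADP/ADP-d2 competition gives a ratio inversely related to ADP. Enzyme at 25 nM was pre-exposed to compound for 10 min, then given 10 uM ATP for 30 min, 37°C throughout.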
FUS yeast rescue = FUS proteinopathy suppression in yeast; AID 1347120; S. cerevisiae FUS-expressing, growth rescue, OD600, 24 h; Potency, µM (highest dose often 76.6 µM), most hits filed as activators; actives 0.24% (n = 390,000);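 note: plate controls were DMSO vehicle for no effect and reference control for full effect; nearly all actives have a fitted effect of over 55% in size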
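FUS-expressing yeast, raffinose-pregrown, induced in 2% galactose minimal medium at OD 0.005; compounds in a dilution series, 24hr at 30C. Growth restoration read as absorbance at 600 nm. CP55940 positive control, DMSO negative.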
aSyn yeast inh = rescues yeast growth from alpha-synuclein toxicity. AID 652106. Yeast expressing alpha-synuclein, growth rescue, BacTiter-Glo, 24 h. actives 0.14% (n = 370,000). Potency, µM (doses to about 46.1 µM), for the others: at the highest dose growth rescue (activation), actives largely listed as activators; note: % of control where 0% means no effect; nearly all actives have a fitted effect of over 65% in size
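Rescue of yeast growth: cells expressing toxic alpha-synuclein, induced in galactose at OD600 0.02, incubated with compound 24 h at 30 C. ATP luminescence quantified growth; inhibitors of toxicity appear as activators.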
Abeta rescue = A-beta toxicity reversal in yeast. yeast expressing A-beta42, growth rescue, OD600, 48 h; response scale: 0% DMSO, 100% iron-clioquinol control. Potency, µM (doses to about 46.1 µM), actives largely listed as activators. actives 0.063% (n = 410,000); note: nearly all actives have a fitted effect of over 55% in size
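Yeast growth medium received pinned compounds, then yeast cells expressing toxic A-beta were added; plates incubated at 30 C for 48 hr. Growth read as absorbance at 600 nm, normalized to DMSO and equimolar FeCl3 plus clioquinol controls.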
ClpP inh valid = Bacillus subtilis ClpP inhibition, validated hit | Potency, µM (highest dose often 57.5 µM), for inactives: at the highest dose activity change, negative = inhibition, actives largely listed as inhibitors | purified B. subtilis ClpP, FRET-FV substrate cleavage, 20 min | shares compounds with ClpP mod | actives 40% (n = 470); note: % is set by controls: 0 for no effect and ±100 for the full control effect; nearly all actives have a fitted effect of over 70% in size
Active calls of the source: *; i = inactive; ? = inconclusive; · = no result shown; ! = not confirmed by another sample; [ ] = another dose, or the depositor's remark. A selection: hits, their analogues and other compounds. The true share with any hit is near 3.6%. Unless noted, calls come from the whole dose curve; as a rule, active = well fitted curve in the direction sought with a large enough effect; inconclusive = small, poorly fitted or top-dose-only effect, or another doubt; inactive = no such curve, though single readings can be large; an effect the other way counts as inactive or inconclusive. Potency is the fitted concentration of half-maximal effect.

SMILES | ClpP mod | TDP-43 yeast inh | Mm-Cpn inhibitor | FUS yeast rescue | aSyn yeast inh | Abeta rescue | ClpP inh valid
CCOc1ccc(-n2nc3ccc(NC(=O)c4ccc5c(c4)OCCO5)cc3n2)cc1 | 8.9µM* | -15% | -1% | i | -5% | i | ?
O=C(Nc1ccccc1F)c1ccc(O)c2ncccc12 | · | · | -1% | · | · | · | ·
COc1cccc2c1cc1c(=O)n(CC(=O)N3CCC(C)CC3)nc(C)n12 | 2.5µM*! | 8% | 1% | i | 6% | i | 4.9µM*
Cc1ccc(NC(=O)c2oc3ccccc3c2NC(=O)Cc2ccccc2)cc1 | 145% | 9% | · | i | · | i | ?
CN(C)S(=O)(=O)Oc1ccccc1C(=O)Nc1cccc(C(F)(F)F)c1 | 86% | 21% | 1% | i | 5% | ? | 1%
CCN(CC)c1ccc(NC(=O)C2COc3ccc(OC)cc3C2)c(C)c1 (stereo not drawn) | -2% | 4% | · | i | · | i | ·
COc1ccc2cc(C(=O)NC3CCCCC3)c(=O)oc2c1 | 2.2µM* | -9% | 1% | · | -1% | i | 22µM*
O=C(CC(c1cccs1)N1Cc2ccccc2C1=O)Nc1ccc(Cl)cc1 (stereo not drawn) | 4% | -22% | · | i | · | i | ·
Cc1ccccc1Nc1c(-c2c[nH]c3ccccc23)nc2ccc(Cl)cn12 | 5µM* | 7% | · | i | · | i | -16%
CC(NC(=O)C1CCN(S(=O)(=O)c2ccc(F)cc2)CC1)c1ccccc1 (stereo not drawn) | ? | 6% | · | i | · | i | -1%
COc1ccc(-c2nc(NC(=O)c3ccc(OCC(=O)Nc4ccc(F)cc4)c(OC)c3)sc2C)cc1 | 144% | -10% | -23% | i | -5% | i | 19µM*
Cc1ccc(C(=O)Nc2cccc(C(F)(F)F)c2)cc1NC(=O)c1nccnc1N | 159% | 7% | -4% | i | 1% | i | ?
Cc1ccc2oc(-c3ccc(NC(=O)CC(C)C)cc3)nc2c1 | 8.9µM* | -6% | -2% | i | -4% | i | ?
O=C(NCc1ccco1)c1cc2ccc(O)cc2oc1=O | -1% | -61% | -8% | · | -62% | i | ·
O=C(NCCc1nc2ccccc2n1Cc1ccccc1F)c1ccc(F)cc1 | 0% | ? | · | i | 3% | i | ·
COc1ccc(-c2nc3ccccc3s2)cc1NC(=O)c1ccc(F)cc1 | 89% | 12% | · | i | · | i | 22µM*
COc1ccc(S(=O)(=O)N2CCN(S(=O)(=O)c3ccc4c(c3)OCCO4)CC2)cc1C | 4µM* | -1% | -1% | i | ? | i | 0%
CC(=O)c1cc(-c2cc(C(F)(F)F)cc(C(F)(F)F)c2)c(=O)n2c1CCC2 | · | · | · | i | · | · | ·
O=C(c1cnn(C(=O)c2ccccc2)c1)c1ccccc1O | 42% | 17% | 1% | i | 3% | i | -18%
CCC(C)c1ccc2oc(-c3ccc(NC(=O)c4ncn[nH]4)cc3)nc2c1 (stereo not drawn) | 10µM* | -27% | -1% | ? | -8% | i | 22µM*
O=C(NCc1ccc(Cl)c(Cl)c1)c1cc(C2CCCCN2C(=O)CCc2ccccc2)on1 (stereo not drawn) | 0% | 8% | · | ? | ? | i | ·
Cc1ccc(-n2ncc3c(NCCC4=CCCCC4)ncnc32)cc1C | ? | 18% | · | i | · | i | ·
Cc1c(C(=O)NCc2ccc(F)cc2)sc2nc(-c3ccccc3)cn12 | 0% | 19% | · | i | · | i | ·
COCCNC(=O)CN1C(=O)c2cccnc2Oc2ccc(Cl)cc21 | 0% | 14% | · | i | · | i | ·
O=C(CN1CCN(Cc2ccc(F)cc2Cl)S1(=O)=O)Nc1ccc(F)cc1 | 0% | 1% | · | i | · | i | ·
SMILES | ClpP mod | TDP-43 yeast inh | Mm-Cpn inhibitor | FUS yeast rescue | aSyn yeast inh | Abeta rescue | ClpP inh valid
CCCN1C(=O)c2ccccc2NC1c1ccc(OC)c(COc2ccc([N+](=O)[O-])c(C)c2)c1 (stereo not drawn) | -11% | · | · | · | 7% | · | ·
NC(=O)c1ccccc1NC(=O)c1ccc(-c2ccc(Br)cc2)o1 | 187% | -4% | · | i | · | i | 17µM*
CCOc1cc(C(=O)Nc2ccc(-c3nc4cc(C)ccc4o3)cc2)cc(OCC)c1OCC | 3.2µM* | ? | · | i | · | i | 31µM*
C[n+]1ccc(/C=C/c2ccc([N+](C)(C)C)cc2)c2ccccc21 | -8% | · | · | · | -65% | · | ·
Cc1cn2c(=O)cc(COC(=O)c3cccc(NC(=O)c4ccccc4Cl)c3)nc2s1 | -17% | 0% | · | i | · | i | ·
O=C(Nc1cccc(C(=O)Nc2ccc(Br)cc2)c1)c1ccccc1 | 1% | 20% | 1% | i | -7% | i | ·
Cc1cccc(C)c1NC(=O)c1cn(-c2ccccc2)nc1-c1ccccc1 | 0% | -15% | -1% | i | -4% | i | ·
Cc1c(C)c2ccc(OCC(=O)Nc3ccc(N4CCC(C)CC4)cc3)cc2oc1=O | 38% | 13% | -5% | i | 3% | i | -11%
COc1ccc(Br)cc1CNC(=O)Cn1ncn2nc(-c3cccs3)cc2c1=O | -15% | 10% | · | i | · | i | ·
COc1ccccc1C1CC(c2ccco2)=NN1c1ccccc1 (stereo not drawn) | 3.5µM* | 12% | -7% | · | -4% | i | 27µM*
COc1ccc(-n2c(-c3cccc(OC)c3)nc(=S)c3c2CCCC3)cc1 | 53% | -13% | -1% | i | 5% | i | 2%
COCCn1cc(C(=O)N2CCCC(C)C2)c2c3ccccc3n(C)c2c1=O (stereo not drawn) | 3.2µM* | -14% | -1% | i | 11% | i | 15µM*
O=C(Nc1sc2c(c1C(=O)NC1CCCCC1)CCC2)c1ccco1 | 110% | -16% | · | i | -2% | i | ?
c1ccc(-c2ccc(-c3cn4c(n3)CCC4)cc2)cc1 | 2.8µM* | 9% | -6% | i | 2% | i | 22µM*
CC1(C)CC(=O)C2=C(C1)Nc1ccccc1N(C(=O)C1CC1)C2c1ccco1 (stereo not drawn) | -9% | 21% | -1% | i | 0% | i | ·
CC(=O)Nc1ccc2c(c1)nc1n2CCSC1 | 40% | -18% | -1% | i | -1% | i | -1%
CN(Cc1ccco1)C(=O)c1c[nH]c2ccc(S(=O)(=O)Nc3ccc4c(c3)OCCO4)cc2c1=O | 3.5µM* | 15% | 1% | i | 0% | i | -3%
